Compound activity (PubChem BioAssay)
L3MBTL1 block – qHTS Assay for the Inhibitors of L3MBTL1. Lethal(3)malignant brain tumor-like protein 1 (Homo sapiens), Q9Y468. AlphaScreen L3MBTL1–H3K9me1 peptide binding. Potency, µM (titrated, usually from 57.1 µM), hits mostly inhibitors. 0.66% of 230,000 active; also: nearly all actives have a fitted effect of over 60% in size
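Read-out is AlphaScreen signal from streptavidin donor and nickel chelate acceptor beads (10 ug/mL final each) bridging L3MBTL1 (50 nM) and biotinylated K9-monomethylated H3(1-15) peptide (75 nM), after 30 min compound exposure at room temperature.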
APE1 inh – qHTS Assay for Inhibitors of the Human Apurinic/apyrimidinic Endonuclease 1 (APE1). recombinant APE1, TAMRA/BHQ-2 abasic DNA cleavage fluorescence. Potency, µM (doses to about 65.8 µM), hits mostly inhibitors. 0.35% of 350,000 active; also: nearly all actives have a fitted effect of over 55% in size
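Kinetic fluorescence read (525 ex/598 em nm, three reads 60 s apart) of AP-site incision; signal = third minus first read. Enzyme 0.75 nM, dual-labelled THF duplex 50 nM, compound preincubation 15 min RT.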
KDM4E inh – qHTS Assay for Inhibitors of Human Jumonji Domain Containing 2E (JMJD2E); Lysine-specific demethylase 4E (Homo sapiens), B2RXH2; JMJD2E catalytic domain, FDH-coupled NADH fluorescence (FDH is formaldehyde dehydrogenase); Potency, µM (highest dose often 57.1 µM), usual class: inhibitors; 1.6% of 230,000 active; active = well fitted inhibition curve with a large enough effect, not every such curve was filed as active; inconclusive = small, poorly fitted or top-dose-only effect, or another doubt; inactive = no such curve, though single readings can be large or run the other way; also: nearly all actives have a fitted effect of over 50% in size
BLM helicase inh – qHTS Assay for Inhibitors of Bloom's syndrome helicase (BLM). Potency, µM (titrated, usually from 56.1 µM), actives largely listed as inhibitors. recombinant BLM DNA unwinding, fluorescence dequenching. 0.2% of 350,000 active. RecQ-like DNA helicase BLM (Homo sapiens), P54132; also: nearly all actives have a fitted effect of over 35% in size
Target sequence (P54132 whole entry, looked up): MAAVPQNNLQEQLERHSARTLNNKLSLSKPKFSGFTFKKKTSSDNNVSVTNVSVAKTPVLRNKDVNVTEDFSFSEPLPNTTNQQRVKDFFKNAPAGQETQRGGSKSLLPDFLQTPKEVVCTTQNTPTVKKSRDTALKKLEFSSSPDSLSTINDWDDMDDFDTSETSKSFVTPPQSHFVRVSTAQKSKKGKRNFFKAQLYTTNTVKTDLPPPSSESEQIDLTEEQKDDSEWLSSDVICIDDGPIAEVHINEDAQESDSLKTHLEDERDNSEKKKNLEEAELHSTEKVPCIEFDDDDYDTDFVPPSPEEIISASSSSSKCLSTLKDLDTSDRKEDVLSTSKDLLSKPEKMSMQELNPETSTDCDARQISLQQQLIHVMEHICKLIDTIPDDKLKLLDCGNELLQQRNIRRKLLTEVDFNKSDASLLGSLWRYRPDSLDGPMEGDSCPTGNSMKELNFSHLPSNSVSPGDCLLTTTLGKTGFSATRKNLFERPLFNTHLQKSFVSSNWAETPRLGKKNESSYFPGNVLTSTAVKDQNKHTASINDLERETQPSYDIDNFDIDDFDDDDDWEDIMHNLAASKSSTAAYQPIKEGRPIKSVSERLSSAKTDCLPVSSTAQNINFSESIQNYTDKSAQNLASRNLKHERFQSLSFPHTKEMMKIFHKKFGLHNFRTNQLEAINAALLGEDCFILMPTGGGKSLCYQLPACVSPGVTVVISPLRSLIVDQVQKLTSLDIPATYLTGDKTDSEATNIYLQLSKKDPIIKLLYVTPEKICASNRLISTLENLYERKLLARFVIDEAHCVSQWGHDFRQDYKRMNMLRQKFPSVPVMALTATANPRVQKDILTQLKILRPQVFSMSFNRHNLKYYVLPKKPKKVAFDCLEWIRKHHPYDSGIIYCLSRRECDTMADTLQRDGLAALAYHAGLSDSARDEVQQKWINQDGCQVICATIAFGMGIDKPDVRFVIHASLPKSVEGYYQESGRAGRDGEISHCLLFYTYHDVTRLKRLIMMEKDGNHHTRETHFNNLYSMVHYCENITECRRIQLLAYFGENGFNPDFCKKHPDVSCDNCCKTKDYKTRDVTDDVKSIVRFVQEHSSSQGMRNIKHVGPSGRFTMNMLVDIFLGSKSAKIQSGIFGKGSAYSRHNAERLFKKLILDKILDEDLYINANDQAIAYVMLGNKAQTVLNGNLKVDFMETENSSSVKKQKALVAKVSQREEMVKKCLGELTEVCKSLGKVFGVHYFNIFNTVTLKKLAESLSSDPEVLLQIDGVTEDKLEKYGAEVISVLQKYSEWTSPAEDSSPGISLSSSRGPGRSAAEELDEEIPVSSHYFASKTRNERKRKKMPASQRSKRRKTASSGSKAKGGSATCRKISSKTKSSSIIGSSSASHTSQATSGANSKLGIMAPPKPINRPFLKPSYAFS
RECQ1 helicase – qHTS Assay for Inhibitors of RecQ-Like Dna Helicase 1 (RECQ1); RECQ1 DNA unwinding, red fluorescence kinetic read; ATP-dependent DNA helicase Q1 (Homo sapiens), P46063; 0.54% of 240,000 active; Potency, µM (series often up to 57.3 µM), hits mostly inhibitors; also: nearly all actives have a fitted effect of over 30% in size
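50 nM RECQ1T1 preincubated 15 min with compound in Tris pH 8.0 buffer with MgCl2, DTT, Tween-20 and 2.5 ug/ml poly(dI-dC); started with 200 nM TAMRA/BHQ-2 forked duplex and 2 mM ATP. Unwinding read as fluorescence (525/598 nm), two reads 2 h apart.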
A number is an active result; - = inactive; ? = inconclusive; . = not tested or not shown; ! = a repeat was not active; [ ] = another dose, or the depositor's remark. The full list was thinned out, with hits kept by preference. Unless noted, calls follow the shape of the dose curve; as a rule, active = well fitted curve in the direction sought with a large enough effect; inconclusive = small, poorly fitted or top-dose-only effect, or another doubt; inactive = no such curve, though single readings can be large; an effect the other way counts as inactive or inconclusive.

SMILES | L3MBTL1 block | APE1 inh | KDM4E inh | BLM helicase inh | RECQ1 helicase
CCN(CC(=O)NC(C)(C)C)C(=O)c1ccc(Br)cc1 | . | - | - | - | -
Cn1c(COc2ccc(Cl)cc2Cl)nnc1SCC(=O)NCC1CCCO1 (centres undefined) | . | - | . | - | .
CCCCCC/C=C\CCCCCCCc1cccc(O)c1C(=O)O | . | - | ? | - | -
O=C(COC(=O)Cc1ccc(Cl)c(Cl)c1)Nc1ccc2[nH]c(=O)[nH]c2c1 | - | - | . | . | .
Cc1c(C(=O)N2CCC2)oc2ccc(Br)cc12 | - | - | . | . | .
NCCNCCN | . | 3.5µM | . | - | 5.6µM
COC(=O)CSc1nnc(CNc2ccc(Cl)cc2)n1Cc1ccccc1 | - | - | - | - | -
COC(=O)NC1CCC(CC2CCC(NC(=O)OC)CC2)CC1 (centres undefined) | - | - | - | - | -
O=C(O)C1Nc2c(Cl)cc(Cl)cc2C2C=CCC12 (centres undefined) | 3.5µM | 13µM | . | ? | .
Cn1ncc([N+](=O)[O-])c1C(=O)Nc1ccc(-c2nc3ccccc3[nH]2)cc1 | - | - | - | - | ?
Cc1ccccc1N1C(S)=C(C#N)C(=O)NC1c1ccco1 (centres undefined) | ? | - | - | - | 25µM
COc1cccc(CNc2ccc3c(c2)nc(C)n3C)c1OC | - | - | . | - | .
COc1ccc(N(C)S(=O)(=O)c2ccc3c(c2)CCC(=O)N3)cc1 | - | 14µM | - | - | -
CC1(C)Cc2nc3oc4c(NCc5ccccc5)ncnc4c3cc2CO1 | ? | - | ? | - | -
CCC(=Nc1ccccc1O)C1=C(O)CC(c2ccccc2)CC1=O (centres undefined) | - | - | 25µM | - | -
CCOc1cc(CNc2ccc(O)cc2)ccc1OCc1ccc(Cl)cc1Cl | ? | ? | 4.5µM | ? | -
Cn1c(=O)c(N)c2c3c(c(Br)ccc31)C(=O)c1ccccc1-2 | - | - | 25µM | - | -
Cc1cc(N=Nc2ccc(Cl)cc2)cc(CN2CCCC2)c1O | ? | - | - | - | -
O=C(c1cc(-c2ccco2)nc2ccccc12)N1CCN(Cc2ccccc2)CC1 | - | - | . | . | .
COc1ccccc1C(=O)Nc1ncc2c(n1)CC(c1ccco1)CC2=O (centres undefined) | ? | 18µM | - | - | ?
O=[N+]([O-])c1ccccc1-c1ccc(/C=N/n2cnnc2)o1 | - | - | - | - | -
CCSC1=N/C(=C\c2ccc(-c3ccccc3[N+](=O)[O-])o2)C(=O)S1 | - | ? | ? | - | -
N#Cc1nc(-c2ccco2)oc1N1CCC(C(N)=O)CC1 | . | - | 3.5µM | - | -
COc1cc(-c2noc(C)c2/C=C/c2ccc(OC(C)=O)cc2)cc(OC)c1OC | - | - | . | - | .
C[n+]1nc(Nc2cccc3ccccc23)sc1-c1ccc(C(=O)O)cc1 | . | - | 8.9µM | - | -
SMILES | L3MBTL1 block | APE1 inh | KDM4E inh | BLM helicase inh | RECQ1 helicase
CCCCOc1cc(C(=O)NCCN(CC)CC)c2ccccc2n1 | - | - | 32µM | - | -
COc1ccc(OC)c(/C=N/c2oc(-c3ccco3)c(-c3ccco3)c2C#N)c1 | 25µM | ? | ? | - | ?
Cc1cc(C(=O)Nn2c(C)nc3ccccc3c2=O)ccc1[N+](=O)[O-] | - | - | - | - | -
CC(C)[C@H]1c2ccc(F)cc2CC[C@@]1(CCN(C)CCCc1nc2ccccc2[nH]1)OC(=O)C1CC1 | . | - | . | - | -
Clc1ccc(-c2n[nH]c3c2Cc2ccccc2-3)cc1Cl | . | - | - | - | -
c1ccc2sc(SN3CCOCC3)nc2c1 | - | - | 13µM | - | -
COC/C=C/C1=CC2=CC(=O)C(C)(OC(=O)c3cnc4ccccc4n3)C(=O)C2=CN1c1ccc(CO)cc1 (centres undefined) | 3.2µM | 11µM! | -[11.4 µM] | 13µM! | -[11.5 µM]
COC(=O)c1ccc(O)c(Sc2cc(C(=O)OC)ccc2O)c1 | - | ? | ? | - | -
O=C(N[C@H]1C/C=C\C[C@@H](CC(=O)N(CCO)Cc2ccccc2)C(=O)N2CCC[C@@H]2COC1=O)OCC1c2ccccc2-c2ccccc21 | - | 11µM | . | . | .
Oc1cc(NCCc2cccnc2)cc2cccnc12 | 28µM | - | . | . | .
CCOc1ccc(CCNC(=O)CCS(=O)(=O)c2ccc(OC)cc2)cc1OCC | . | - | - | - | -
O=C(N/N=C/c1ccncc1)c1cccs1 | . | - | . | - | .
O=C(c1cccc(Br)c1)N1CCCc2ccccc21 | - | - | . | - | .
COc1ccc(C2CC(=O)c3cnc(NC(=O)c4ccco4)nc3C2)cc1 (centres undefined) | . | - | . | - | .
Cc1ccc(NC2=CC(=O)C(=O)c3ccccc32)cc1 | ? | - | 14µM | ? | -
O=C(COc1cc(Cl)ccc1Cl)Nc1ccc2[nH]c(=O)[nH]c2c1 | - | - | . | . | .
Cc1cc(C(=O)NNC(=O)/C=C/c2ccco2)c(C)o1 | 7.9µM | - | . | . | .
CN(C)c1ccc(O)c2c1C[C@H]1C[C@H]3[C@H](N(C)C)C(=O)C(C(N)=O)=C(O)[C@@]3(O)C(=O)C1=C2O | . | 13µM! | . | . | .
CC(Cc1ccc(O)c(O)c1)(NN)C(=O)O (centres undefined) | . | - | 2.2µM | - | -
CCN(CC(=O)Nc1ccc2c(c1)OC(F)(F)O2)Cc1nc2ccccc2c(=O)[nH]1 | . | - | - | - | -
Cc1cccc(C)c1OCc1cc(C(=O)NCc2cn(C)nc2C)no1 | . | - | . | - | .
COc1ccc(O)c(/C=N/NC(=O)CSc2nnc(C)n2-c2ccccc2)c1 | - | - | 22µM | - | -
CC(C)(C)c1nnc(N/N=C/c2cc(Br)ccc2O)n(N)c1=O | ? | - | 22µM | - | -
Cc1cc(=O)[nH]c(N/N=C/C2=C(N3CCOCC3)C(=C\c3ccc(Cl)cc3)/CC2)n1 | - | - | 28.2µM | - | -
COc1ccccc1N1C(=O)CC(Nc2ccc(N3CCOCC3)cc2)C1=O (centres undefined) | - | - | ? | - | -
CCOC(=O)C1=CN(CC2CCCO2)C=C(C(=O)OCC)C1c1ccccc1C(F)(F)F (centres undefined) | - | - | ? | - | -
